Structures are written as SMILES. Results filed as inconclusive are left out. Entries that show only a call come without a potency. Activity calls are given as the source filed them. Calls follow the shape of the dose curve; as a rule, active = well fitted inhibition curve with a large enough effect in the signal ratio in the repeat runs, with a control signal flat; inconclusive = weak or mixed curves, or effect the other way; inactive = flat fitted curve, though single readings scatter; the % refers to the signal ratio.

Chain of D(2) dopamine receptor (Homo sapiens) (P14416 whole entry, looked up): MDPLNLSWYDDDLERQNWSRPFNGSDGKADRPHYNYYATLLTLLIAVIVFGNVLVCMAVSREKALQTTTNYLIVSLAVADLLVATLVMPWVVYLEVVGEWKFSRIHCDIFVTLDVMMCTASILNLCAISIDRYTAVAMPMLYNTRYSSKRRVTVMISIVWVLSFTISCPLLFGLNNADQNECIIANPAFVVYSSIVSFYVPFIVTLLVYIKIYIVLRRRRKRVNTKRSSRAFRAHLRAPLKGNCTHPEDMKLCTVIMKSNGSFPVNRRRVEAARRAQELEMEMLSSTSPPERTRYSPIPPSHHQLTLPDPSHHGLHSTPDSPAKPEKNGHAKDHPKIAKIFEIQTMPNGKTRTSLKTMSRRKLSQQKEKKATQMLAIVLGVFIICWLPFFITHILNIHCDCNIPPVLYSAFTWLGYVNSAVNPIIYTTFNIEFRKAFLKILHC

The test has as its target D(2) dopamine receptor (Homo sapiens) (UniProt P14416). Nature of the test: Dopamine D2 receptor (DRD2) small molecule antagonists, cell-based qHTS assay (AID 1963595). Particulars: HEK293-DRD2 cAMP HTRF antagonist mode; series mostly up to 92.4 µM. The text has this: National Center for Advancing Translational Sciences [NCATS]
Division of Preclinical Innovation [DPI]
U.S. Environmental Protection Agency [EPA]
National Institutes of Environmental Health Sciences [NIEHS]
National Toxicology Program [NTP]
U.S. Food and Drug Administration [FDA]
DRD2 is the D2 subtype of the dopamine receptor, which is coupled to Gi subtype of G protein-coupled receptor. This G protein-coupled receptor inhibits adenylyl cyclase activity. The DRD2-HEK293 cell line stably expressing D2 dopamine receptor can be used for screening agonists and antagonists of interactions between D2 and its ligands. The Hek293-DRD2 cAMP assay is based on HTRF technology. It measures changes of cAMP accumulation in response to Gi coupled GPCR activation or inhibition.
Tox21 Assay Protocol Summary:
DRD2-Hek293 cells were dispensed at 600 cells/3uL/well in 1536-well white plates using a Multidrop Dispenser. After the assay plates were incubated at a 37 C/5% CO2 incubator for 24 h, 1 uL of Ro20-1724 at final concentration of 0.1 mM was transferred to the assay plate by a Flying Reagent Dispenser. Following Ro20-1724 addition, 23 nL of compound dissolved in DMSO, positive controls or DMSO only was added to the assay plates via Wako pintool station. The assay plates were incubated at room temperature for 10 min. Next, 1 uL of mixture of NKH477 (final concentration at 200 nM) and quinpirole (final concentration at 12 nM) was added into the plates. After the assay plates were incubated at room temperature for an additional 30 min, 2.5 ul/well of cAMP-d2 and 2.5 ul/well of anti-cAMP-cryptate were added respectively into the assay plates using a Flying Reagent Dispenser. The plates were incubated at room temperature for 1 h. The fluorescence intensity in the plates was measured at 340 nm excitation and 665 & 620 nm emission by an Envision plate reader.
Background: Quantitative high-throughput screening tests each substance at several concentrations.
Turning to `COC(=O)c1ccccc1N`, the Potency entry was “inactive”.
The same measure for `O=C/C=C/c1ccccc1`: “inactive”; for `Oc1c(Cl)c(Cl)c(Cl)c(Cl)c1Cl`: “inactive”.
For the compound `NC(=O)O`, the Potency entry is “inactive”.
For `c1ccc(-c2ccccc2)cc1`, the Potency entry is “inactive”.
As for `Oc1ccc(Cl)cc1Cl`, the Potency result was “inactive”.
For the compound `O=Cc1ccccc1`, the Potency entry was “inactive”.
For the compound `CC(C)c1ccc(CO)cc1`, the Potency entry is “inactive”.
Consider `COc1cc2c(cc1OC)[C@@]13CCN4CC5=CCO[C@H]6CC(=O)N2[C@H]1[C@H]6[C@H]5C[C@H]43`, for which the Potency entry was “inactive”.
Take `Clc1nc(Cl)nc(Nc2ccccc2Cl)n1`: the Potency entry was “inactive”.
`O=S(=O)(Cl)Cl`: the Potency entry was “inactive”.
`CCCCCCCCCCCCCl`: the Potency result is “inactive”.
With `BrCc1ccc(Br)cc1`, the Potency entry is “inactive”.
The same measure for `COP(=O)(OC)C(O)C(Cl)(Cl)Cl` (stereo not given): “inactive”; for `CCN(CCO)CCO`: “inactive”; for `O=c1[nH]c(=O)n(Cl)c(=O)n1Cl`: “inactive”.
With `O=[N+]([O-])c1ccc([As](=O)(O)O)cc1`, the Potency result was “inactive”.
For the compound `CC(C)=CCN1CC[C@@]2(C)c3cc(O)ccc3C[C@@H]1[C@@H]2C`, the Potency entry is “inactive”.
`CC1(C)[C@H](C(=O)O[C@H](C#N)c2cccc(Oc3ccccc3)c2)[C@@H]1C=C(Br)Br`: the Potency result was “inactive”.
For `CC(C)(C#N)N=NC(C)(C)C#N` the value was “inactive”.
Consider `ClC1=C(Cl)[C@]2(Cl)[C@@H]3[C@@H](Cl)[C@@H](Cl)C[C@@H]3[C@@]1(Cl)C2(Cl)Cl`, for which the Potency result is “inactive”.
The same measure for `Nc1ccncc1`: “inactive”; for `CC1COC2(c3ccccc3Cl)c3cc(Cl)ccc3NC(=O)CN12` (stereo not given): “inactive”; for `[CH3][Sn]([Cl])([Cl])[Cl]`: “inactive”.
The same measure for `CCCCOC(=O)CCC(=O)OCCCC`: “inactive”; for `CCCN(CCOc1c(Cl)cc(Cl)cc1Cl)C(=O)n1ccnc1`: “inactive”; for `CC(C)c1ccc(NC(=O)N(C)C)cc1`: “inactive”.
As for `C#C[C@]1(O)CC[C@H]2[C@@H]3CCC4=CC(=O)CC[C@]4(C)[C@H]3CC[C@@]21C`, the Potency entry was “inactive”.
For the compound `O=S(=O)(c1ccc(Cl)cc1)c1cc(Cl)c(Cl)cc1Cl`, the Potency result was “inactive”.
`C=CC=O`: the Potency result is “inactive”.
Take `CC(C)OS(C)(=O)=O`: the Potency entry is “inactive”.
Consider `OCCCCO`, for which the Potency result is “inactive”.
Consider `COC(C)(C)CCCC(C)C/C=C/C(C)=C/C(=O)OC(C)C` (stereo not given), for which the Potency entry is “inactive”.
With `Cc1cccc(N)c1C`, the Potency result was “inactive”.
`Nc1ncc([N+](=O)[O-])s1`: the Potency result is “inactive”.
For `OC(O)C(Cl)(Cl)Cl` the value was “inactive”.
The same measure for `CCC(C)Cl` (stereo not given): “inactive”.
As to `CCNc1nc(Cl)nc(NCC)n1`, the Potency entry is “inactive”.
`CC(C)OC(=S)S`: the Potency result is “inactive”.
For `CCC(C)C(C)(COC(N)=O)COC(N)=O` (stereo not given), the Potency entry was “inactive”.

The record behind these values is PubChem BioAssay (Tox21).
